Measured values as given in publication PMC3218832.

How the values were obtained:
Experiment in all cases: protein binding microarray; high values mean tight binding
Conditions in all cases: dsDNA, one strand shown
RELARELA (p65 homodimer) = RELARELA (p65 homodimer) (Homo sapiens, UniProt Q04206 1-307)
p50p50 homodimer = p50p50 homodimer (Homo sapiens, UniProt P19838 7-356)
p52p52 homodimer = target: T1, p52p52 homodimer (Homo sapiens, UniProt Q00653 4-332)
T1 sequence: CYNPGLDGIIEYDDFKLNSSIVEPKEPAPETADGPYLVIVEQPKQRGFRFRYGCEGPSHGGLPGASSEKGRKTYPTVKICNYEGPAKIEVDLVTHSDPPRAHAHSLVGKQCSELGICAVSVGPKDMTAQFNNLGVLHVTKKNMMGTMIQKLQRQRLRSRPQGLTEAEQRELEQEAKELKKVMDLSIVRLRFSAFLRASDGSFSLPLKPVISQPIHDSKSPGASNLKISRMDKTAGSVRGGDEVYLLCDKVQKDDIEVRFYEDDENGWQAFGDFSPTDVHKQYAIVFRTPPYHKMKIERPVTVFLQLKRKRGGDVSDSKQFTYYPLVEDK

[1] = target: RELA (p65) subunit of heterodimer;p50 subunit (Homo sapiens;Homo sapiens, UniProt Q04206;P19838 1-307;7-356)
Sequence of RELA (p65) subunit of heterodimer;p50 subunit (Q04206 1-307, chain 1 of 2): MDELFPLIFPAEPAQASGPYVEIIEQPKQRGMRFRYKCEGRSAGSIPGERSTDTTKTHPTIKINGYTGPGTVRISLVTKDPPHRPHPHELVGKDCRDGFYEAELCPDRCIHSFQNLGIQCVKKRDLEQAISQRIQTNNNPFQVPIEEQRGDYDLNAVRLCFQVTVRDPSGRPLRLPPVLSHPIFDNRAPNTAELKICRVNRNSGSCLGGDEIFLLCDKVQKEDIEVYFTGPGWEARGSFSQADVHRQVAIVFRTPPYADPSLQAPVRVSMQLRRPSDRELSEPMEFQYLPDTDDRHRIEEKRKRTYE
Sequence of RELA (p65) subunit of heterodimer;p50 subunit (P19838 7-356, chain 2 of 2): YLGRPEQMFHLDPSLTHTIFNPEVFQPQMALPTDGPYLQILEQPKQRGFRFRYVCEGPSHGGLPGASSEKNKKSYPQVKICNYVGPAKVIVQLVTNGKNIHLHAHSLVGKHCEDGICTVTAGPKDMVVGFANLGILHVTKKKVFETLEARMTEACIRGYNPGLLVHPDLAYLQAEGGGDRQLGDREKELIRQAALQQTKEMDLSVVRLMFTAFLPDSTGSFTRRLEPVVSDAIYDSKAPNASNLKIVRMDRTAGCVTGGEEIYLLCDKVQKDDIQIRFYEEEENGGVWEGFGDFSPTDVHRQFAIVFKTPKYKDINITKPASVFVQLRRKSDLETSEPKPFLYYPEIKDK

[2] = target: RELA (p65) subunit of heterodimer;p52 subunit (Homo sapiens;Homo sapiens, UniProt Q04206;Q00653 1-307;4-332)
RELB subunit;p50 subunit = RELB subunit;p50 subunit (Homo sapiens;Homo sapiens, UniProt Q01201;P19838 120-401;7-356)
RELB subunit;p52 subunit = target: T2, RELB subunit;p52 subunit (Homo sapiens;Homo sapiens, UniProt Q01201;Q00653 120-401;4-332)
T2 sequence 1: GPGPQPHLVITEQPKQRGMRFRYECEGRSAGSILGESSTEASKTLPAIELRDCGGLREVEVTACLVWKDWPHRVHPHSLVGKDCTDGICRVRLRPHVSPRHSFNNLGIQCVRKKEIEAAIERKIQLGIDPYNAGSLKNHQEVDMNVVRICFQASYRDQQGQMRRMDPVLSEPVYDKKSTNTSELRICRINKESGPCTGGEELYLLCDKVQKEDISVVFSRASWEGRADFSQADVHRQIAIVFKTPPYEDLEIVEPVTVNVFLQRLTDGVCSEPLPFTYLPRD
T2 sequence 2: T1 sequence

[3] = target: C-Rel subunit;p50 subunit (Homo sapiens;Homo sapiens, UniProt Q04864;P19838 1-285;7-356)
[4] = target: T3, C-Rel subunit;p52 subunit (Homo sapiens;Homo sapiens, UniProt Q04864;Q00653 1-285;4-332)
T3 sequence 1: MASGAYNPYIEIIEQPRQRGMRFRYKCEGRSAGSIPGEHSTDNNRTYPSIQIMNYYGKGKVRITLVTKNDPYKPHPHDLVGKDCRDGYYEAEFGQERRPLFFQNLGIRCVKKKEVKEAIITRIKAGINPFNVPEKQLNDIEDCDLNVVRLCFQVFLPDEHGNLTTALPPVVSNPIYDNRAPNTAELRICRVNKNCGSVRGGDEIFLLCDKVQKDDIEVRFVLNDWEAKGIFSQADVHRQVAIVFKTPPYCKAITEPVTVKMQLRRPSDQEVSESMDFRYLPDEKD
T3 sequence 2: T1 sequence

Sequence of RELARELA (p65 homodimer) (Q04206 1-307): as the sequence (Q04206 1-307, chain 1 of 2) above
Sequence of p50p50 homodimer (P19838 7-356): as the sequence (P19838 7-356, chain 2 of 2) above

Sequence | binding signal (RELARELA (p65 homodimer)) [z-score] | binding signal (p50p50 homodimer) [z-score] | binding signal (p52p52 homodimer) [z-score] | binding signal [1] [z-score] | binding signal [2] [z-score] | binding signal (RELB subunit;p50 subunit) [z-score] | binding signal (RELB subunit;p52 subunit) [z-score] | binding signal [3] [z-score] | binding signal [4] [z-score]
AGGGACGTCCT | 0.554 | 0.528 | 1.06 | 0.549 | 0.923 | 0.448 | 0.709 | 0.177 | 0.67
AGGGTGCCCCT | -0.552 | 0.473 | 0.342 | 0.511 | 0.658 | 0.571 | 1.16 | 0.426 | 0.644
CAGGGGTTCCT | -0.143 | 0.529 | 0.77 | -0.0941 | 0.55 | -0.0145 | 0.388 | -0.324 | 0.485
GAGGTGACCCC | -0.476 | -0.386 | -0.328 | -0.534 | -0.428 | -0.385 | -0.19 | -0.788 | -0.26
AAGAATTTCCT | 1.63 | -0.591 | -0.35 | -0.206 | -0.329 | -0.672 | -0.375 | 0.0204 | -0.227
AAGTTGATCCC | -0.64 | -0.815 | -0.6 | -0.903 | -0.719 | -0.688 | -0.621 | -1.07 | -0.615
GAATTTACCCT | 0.959 | 0.984 | 0.839 | 0.86 | 0.817 | 0.602 | 0.504 | 0.6 | 0.479
GGGTTGGTCCT | -0.152 | -1.58 | -0.471 | -0.621 | -0.757 | -0.889 | -0.766 | -1.12 | -0.527
AAGGTGTCCCT | -0.0449 | 0.811 | 0.895 | 0.784 | 0.967 | 1.01 | 1.5 | 0.63 | 0.562
CAAGTAATCCC | -0.158 | -0.156 | -0.0587 | -0.365 | -0.426 | -0.117 | -0.123 | 0.0809 | -0.302
AAGAGCATCCT | -0.702 | -1.75 | -0.753 | -1.09 | -1.17 | -1.16 | -0.978 | -1.52 | -1.15
AGGAAAGTCCC | 2.97 | 0.984 | 2.54 | 2.16 | 1.77 | 1.45 | 1.93 | 2.17 | 2.89
AAAGTTACCCT | -0.188 | 0.663 | 0.376 | 0.371 | 0.376 | 0.557 | 0.191 | 0.279 | 0.216
CGGTAGTCCCC | 0.678 | 1.22 | 1.51 | 1.43 | 1.31 | 1.05 | 1.33 | 1.12 | 1.42
AGAAACGTCCT | -0.192 | -1.17 | -0.534 | -0.997 | -0.794 | -0.947 | -0.798 | -1.13 | -0.812
GAGGAATCCCT | 0.176 | 0.599 | 0.671 | 0.612 | 0.532 | 0.403 | 0.517 | 0.573 | 0.416
AGGTATTTCCC | 2.88 | 0.816 | 2.74 | 1.5 | 2.11 | 1.27 | 1.85 | 1.43 | 2.34
AAGTAAGTCCC | 0.51 | 1.02 | 0.587 | 0.837 | 0.459 | 1.1 | 0.647 | 0.768 | 0.419
CAAAACACCCC | 0.0833 | 0.707 | 0.313 | 0.534 | 0.701 | 0.488 | 1.03 | 0.611 | 0.701
AAGTATGCCCC | 0.441 | 0.0869 | -0.0889 | 0.289 | 0.0585 | 0.197 | 0.2 | 0.628 | 0.354
AAGTGGGTCCC | -0.651 | -0.324 | -0.0356 | -0.468 | -0.433 | -0.00499 | -0.124 | -0.493 | -0.609
AGAAAAGCCCC | 1.13 | 0.938 | 2.07 | 1.57 | 1.76 | 1.77 | 1.57 | 0.96 | 1.65
AGGGTGGTCCC | -0.0899 | 0.541 | 0.435 | 0.249 | 0.357 | 0.251 | 0.266 | 0.364 | 0.427
CGATATATCCC | 0.113 | -0.443 | -0.0767 | -0.33 | -0.28 | -0.357 | -0.154 | -0.427 | -0.465
GGGGGCGCCCT | 0.992 | 0.922 | 1.68 | 1.43 | 1.58 | 1.12 | 1.33 | 0.776 | 1.34
CGGAAGCTCCT | -0.12 | -1.95 | -0.752 | -1.05 | -1.08 | -1.17 | -1.2 | -1.46 | -0.785
AAGGGACCCCC | -0.529 | 0.964 | 0.927 | 0.806 | 0.93 | 0.75 | 0.929 | 0.681 | 0.75
GAGTACACCCT | -0.136 | -0.892 | -0.573 | -0.83 | -0.569 | -0.614 | -0.527 | -0.745 | -0.376
GAAGTGCTCCT | -0.661 | -1.67 | -0.792 | -0.918 | -1.01 | -1.33 | -1.22 | -1.67 | -1
AAAGTTGCCCC | 1 | 0.606 | 0.147 | 0.949 | 0.337 | 0.677 | 0.595 | 1.26 | 0.617
